Test results from ChEMBL document CHEMBL3433997, “St. Jude Leishmania screening dataset” (2016).

The compounds below were run against Hexose transporter 1 (Plasmodium falciparum) (UniProt O97467) (assay: ST_JUDE_LEISH: Cytotoxicity at 2uM final concentration against transgenic Leishmania Mexicana promastigotes LmPfHT that are glucose transport deficient and complemented with the Plasmodium falciparum hexose transporter. Activity is measured by DNA content using SYBR green in vitro).
Assay type: functional

| SMILES | inhibition [%] |
| --- | --- |
| CCCNCc1ccc(-c2ccc(CN(Cc3cnc(C)cn3)C(=O)CC#N)cc2)nc1 | 1.17 |
| N#Cc1ccc(N2CCN(Cc3ccc(-c4ccc(-c5nc6ccccc6[nH]5)s4)cc3)CC2)nc1 | 6.18 |
| COc1ccc(CCNC(=O)c2cc(C)ccc2O)cc1-c1ccc(C(C)(C)C)cc1 | 2.89 |
| OC(CNCc1ccccc1)c1cc(OCc2ccccc2)cc(OCc2ccccc2)c1 (centres undefined) | -1.19 |
| COc1cc(Nc2nccc(N3CCC(NC(=O)C(C)c4ccc(Cl)cc4)C3)n2)cc(OC)c1OC (centres undefined) | -0.55 |
| O=C(Nc1cccc(-c2nn3ccccc3c2-c2ccnc(Nc3cccc(F)c3)n2)c1)c1c(F)ccc(F)c1Cl | 10.4 |
| COc1ccc2cc(C(c3nnnn3CC3CCCO3)N3CCc4ccccc43)c(=O)[nH]c2c1 (centres undefined) | 3.26 |
| O=C1CCCN1CCCNCc1ccc(-c2ccc(-c3nc4cc(F)ccc4[nH]3)cc2)cc1 | 13.3 |
| O=[N+]([O-])c1ccc(C2=NN(S(=O)(=O)c3c(Cl)cc(Cl)cc3Cl)CCCC2)cc1 | 0.56 |
| Cc1ccc(C(=O)Nc2cc(C(F)(F)F)cc(C(F)(F)F)c2)cc1[N+](=O)[O-] | 12.4 |
| c1cncc(Oc2ccc(Nc3ccnc4cc(-c5cccc(CN6CCOCC6)c5)ccc34)cc2)c1 | -1.33 |
| CC(=O)Nc1ccc(OCCCN(Cc2ccccc2C(F)(F)F)c2ccc(C(F)(F)F)c(C#N)c2)c(Cl)c1 | 5.68 |
| Cc1cccc2nc(-c3cccc(-c4cccc(NC(=O)c5cccnc5)c4)c3)[nH]c12 | -0.15 |
| CC(C)(C)c1ccc(NC(=O)c2cccc(CN3CCCN(Cc4ccc(F)cc4)CC3)c2)cc1 | 2.6 |
